Experimental findings from PubChem BioAssay (NCATS) are described below.

Experiment [1] concerns Zika virus NS2B-NS3 protease. The experiment is described as follows: Primary screen GU AMC qHTS for Zika virus inhibitors (AID 1347154). Also: nearly all actives have a fitted effect of over 70% in size. The procedure, abridged: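 Unlinked Zika NS2B hydrophilic domain–NS3 protease complex at 25 nM in 10 mM Tris-HCl pH 8.0, 0.01% Tween 20, with an AMC peptide substrate. Fluorescence change (340/450 nm) over 15 min at room temperature, normalized to controls, fitted to 4-parameter Hill.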

Experiment [2] deals with Zika virus NS2B-NS3 protease (linked construct). Kind of experiment: Primary screen NINDS Rhodamine qHTS for Zika virus inhibitors (AID 1347160). Also: nearly all actives have a fitted effect of over 55% in size. The note with it: outcome: dose series up to 57.1 µM. The procedure, abridged: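 Rhodamine110-peptide cleavage (1.5 µM substrate) by 25 nM linked NS2B-NS3 enzyme at pH 8.0 (Tris, Tween 20), after 15 min RT preincubation with compounds; 15-min fluorescence change normalized to controls and Hill-fitted.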

The nature of experiment [3]: OV-KATE Cancer Cell Toxicity qHTS against the NCATS CANVASS Library (AID 1347345). The procedure, abridged: (§1)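 Cells were seeded at 1000 per well, allowed 4 h at 37 degrees C/5% CO2, then pin-treated with an 11-point compound series. After 72 h, viability was read as CellTiter-Glo luminescence following 15min at room temperature.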
Experiment [4] can be described thus: HPAF-II Cancer Cell Toxicity qHTS against the NCATS CANVASS Library (AID 1347346). Also: series mostly up to about 38 µM; nearly all actives have a fitted effect of over 55% in size. The procedure, abridged:
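First, HPAF-II cells are plated (1000 cells/well) and held 4 h at 37 degrees C. Next, compounds are pin-transferred as an 11-point series. After 72 h, CellTiter-Glo is added and luminescence measured.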

The nature of experiment [5]: UWB1.289 Cancer Cell Toxicity qHTS against the NCATS CANVASS Library (AID 1347347). Also: series mostly up to about 38 µM; nearly all actives have a fitted effect of over 60% in size. The procedure, abridged:
as §1
On the technique in general: qHTS replaces the single test concentration by a dilution series.

Experiment [6] in a line: OV-SAHO Cancer Cell Toxicity qHTS against the NCATS CANVASS Library (AID 1347348). Also: series mostly up to about 38 µM; nearly all actives have a fitted effect of over 55% in size. The essentials: as §1
Experiment [7] can be described thus: Panc-1005 Cancer Cell Toxicity qHTS against the NCATS CANVASS Library (AID 1347349). Also: series mostly up to about 38 µM; nearly all actives have a fitted effect of over 60% in size. The essentials:
as §1

Experiment [8] can be described thus: SW1088 Cancer Cell Toxicity qHTS against the NCATS CANVASS Library (AID 1347350). Also: series mostly up to about 38 µM; nearly all actives have a fitted effect of over 75% in size. The procedure, abridged: as §1
The nature of experiment [9]: U-118MG Cancer Cell Toxicity qHTS against the NCATS CANVASS Library (AID 1347351). Also: series mostly up to about 38 µM. The procedure, abridged: as §1
Experiment [10] is described as follows: COV-362 Cancer Cell Toxicity qHTS against the NCATS CANVASS Library (AID 1347352). Also: series mostly up to about 38 µM. The essentials:
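First, 1000 cells go into each well and rest for 4 hours. Next, an 11-point dilution range is pinned in. Plates then incubate 72 hours before CellTiter-Glo addition and luminescence reading.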

Experiment [11] deals with Zika virus NS2B-NS3 protease (unlinked complex). The experiment is described as follows: Primary screen GU Rhodamine qHTS for Zika virus inhibitors: Unlinked NS2B-NS3 protease assay (AID 1347159). Also: nearly all actives have a fitted effect of over 60% in size. The essentials:
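Percent inhibition came from the 15-min rise in Rhodamine110 fluorescence (1.5 microM substrate, ~15% conversion), normalized to no-inhibitor and no-enzyme wells and Hill-fitted. Unlinked protease, 25 nM, pH 8.0 Tris buffer; compounds up to 114 microM, 15-min preincubation.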

Experiment [12] is described as follows: Confirmatory screen GU Rhodamine qHTS for Zika virus inhibitors qHTS (AID 1347157). Also: potency is read from the fitted curve at half-maximal effect; nearly all actives have a fitted effect of over 70% in size. Particulars: purified enzyme assay, Rhodamine110 substrate fluorescence, 15 min. The essentials: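 Buffer 10 mM Tris-HCl pH 8.0, 0.01% Tween 20. Unlinked protease 25 nM; compound preincubation 15 min, RT, protected from light. Substrate Rhod110, 1.5 microM; ~15% conversion in 15 min.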

Experiment [13] in a line: Confirmatory screen NINDS Rhodamine qHTS for Zika virus inhibitors (AID 1347161). Also: potency is read from the fitted curve at half-maximal effect; nearly all actives have a fitted effect of over 60% in size. The procedure, abridged:
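Single-chain NS2B-NS3 protease, 25 nM, pH 8.0; compounds preincubated 15 min. Activity: Rhodamine110 release from 1.5 microM substrate over 15 min, room temperature, data fitted to 4-parameter Hill.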

A short description of experiment [14]: Tertiary RLuc qRT-PCR qHTS assay for Zika virus inhibitors (AID 1347169). Also: top concentration of the series differs between compounds; nearly all actives have a fitted effect of over 55% in size. The essentials:
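Vero cells (1,000 per well) plated overnight at 37 degrees C, treated with compound in DMSO, then infected with recombinant ZIKV-RLuc (Cambodian) at MOI 1-2 for 48-72 hrs. Live-cell Renilla luciferase substrate added; luminescence read after 1-1.5 hrs.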
On the technique in general: In qPCR the cycle at which signal appears reflects the starting amount.

Inconclusive results are not listed. A call without a number means that no potency is given here. The source made the active and inactive calls. Calls follow the shape of the dose curve; as a rule, active = well fitted curve in the direction sought with a large enough effect; inconclusive = small, poorly fitted or top-dose-only effect, or another doubt; inactive = no such curve, though single readings can be large; an effect the other way counts as inactive or inconclusive.

As to `C[C@@H]1CC[C@H]2[C@@H](C)C(=O)O[C@@H]3O[C@@]4(C)CC[C@@H]1[C@]32OO4`, in experiment [1], the Potency entry is “inactive”. With `CN(C)CCc1c[nH]c2ccccc12`, the outcome in experiment [2], in experiment [3], in [4], in experiment [5], in experiment [6] and in experiment [7] was inactive. Also, the compound was classed as inactive in [8], in experiment [9] and in experiment [10].

With `NCc1cccnc1`, in experiment [1], the Potency result is “inactive”. Still for that read-out and setting: then `CCCCCCCCCCCC[N+](C)(C)CCOc1ccccc1`, with “inactive”. On to `O=C(N[C@H]1N=C(c2ccccc2F)c2cccc3c2N(CC3)C1=O)c1cc2ccccc2[nH]1`, for which the outcome in experiment [11] and in [2] was inactive. On to `OC(O)C(Cl)(Cl)Cl`, for which the Potency entry in [1] was “inactive”. The same measure, in the same setting: then `CCc1ccc(C2CCNCC2)cc1`, with “inactive”; and `CCN(CC)CCOC(=O)C(C)(c1ccccc1)c1ccccc1`, with “inactive”. For the compound `C[C@]12CC[C@H](O)CC1=CC[C@@H]1[C@@H]2CC[C@]2(C)C(=O)CC[C@@H]12`, in [1], the Potency entry is “inactive”. Also, the compound was called inactive in [11] and in experiment [2]. Consider `O=C(CCCN1CCC(n2c(=O)[nH]c3ccccc32)CC1)c1ccc(F)cc1`, for which, in [1], the Potency result was “inactive”. As for `CN(C)CCc1c[nH]c2ccc(O)cc12`, in experiment [1], the Potency result was “inactive”. Turning to `CCCCC1C(=O)NC(=O)N(C2CCCCC2)C1=O` (configuration not stated), the Potency result in [1] was “inactive”. Further, the compound was called inactive in experiment [2].

For `O=C(N[C@@H]1N=C(c2ccccc2F)c2cccc3c2N(CC3)C1=O)c1cc2ccccc2[nH]1`, the Potency result in [1] is “inactive”. The outcome in experiment [11] was inactive.

Consider `CC[C@H]1C[C@H]2[C@@H]3CCC4=CC(=O)CC[C@@H]4[C@H]3CC[C@]2(C)[C@H]1O`, for which the Potency entry in experiment [1] was “inactive”. Moreover, the compound was classed as inactive in [11] and in experiment [2]. For the compound `CN1C(=O)CN=C(c2ccccc2)c2cc([N+](=O)[O-])ccc21`, the Potency entry in experiment [1] was “inactive”. Take `CCCC[N+]1(C)[C@@H]2CC(OC(=O)[C@H](CO)c3ccccc3)C[C@H]1[C@@H]1O[C@@H]12` (some centres not stated): the Potency result in [1] is “inactive”. Besides, the compound was classed as inactive in experiment [11] and in experiment [2]. As for `COc1cc(C[C@@H](C)N)c(OC)cc1Br`, the Potency entry in experiment [1] was “inactive”. As to `Cc1nnc2n1-c1sc(CCc3ccc(CC(C)C)cc3)cc1C(c1ccccc1Cl)=NC2C` (configuration not stated), the Potency in experiment [12] and in experiment [13] was 44.1 µM (active) in each case. Also, the result in experiment [11] and in [14] was inactive. For the compound `O=C(O)Cc1ccccc1`, the Potency result in experiment [1] is “inactive”. The same measure, in the same setting: then `CCC(OC(C)=O)C(CC(C)NC)(c1ccccc1)c1ccccc1` (configuration not stated), with “inactive”. Regarding `O=C(O)CCCCCCNC1c2ccccc2CCc2ccccc21`, the Potency result in experiment [1] is “inactive”. Moreover, the compound was called inactive in [11] and in experiment [2].

Regarding `CCOC(=O)NC(O)C(Cl)(Cl)Cl` (configuration not stated), the Potency result in [1] was “inactive”.

As for `OC(c1ccccc1)(c1ccccc1)C1CCNCC1`, the Potency entry in experiment [1] is “inactive”. The same measure, in the same setting: then `CC(Cc1ccccc1)NCCCCl` (configuration not stated), with “inactive”.

Take `CCOC(=O)NC(C)(C)Cc1ccc(Cl)cc1`: the result in [11] and in experiment [2] was inactive. In the case of `C[C@@H]1CN(C2CCC(C#N)(c3ccc(F)cc3)CC2)CC[C@]1(C(=O)O)c1ccccc1` (some centres not stated), the Potency result in [1] was “inactive”.

Regarding `CC1=C2[C@H]3OC(=O)[C@@H](C)[C@@H]3CC[C@@]2(C)C=CC1=O`, the Potency entry in [1] is “inactive”. The same measure, in the same setting: then `C=CCOC(Cn1ccnc1)c1ccc(Cl)cc1Cl` (configuration not stated), with “inactive”. `CCOC(=O)c1cncn1C(C)c1ccccc1` (configuration not stated): the Potency entry in experiment [1] was “inactive”. The outcome in experiment [11] and in experiment [2] was inactive. With `CCOC(=O)c1ncn2c1CN(C)C(=O)c1c(I)cccc1-2`, the Potency entry in experiment [1] is “inactive”. Besides, the call in experiment [11] and in experiment [2] was inactive.
